“And” between values parts separate entries of the source, which are not always exact repeats. Identical values can stand only once. Results filed as inconclusive are left out. A call without a number means that no potency is given here. Where a structure was tested more than once in an assay, its records may differ in their call. The source made the active and inactive calls. Calls follow the shape of the dose curve; as a rule, active = well fitted cell-killing curve with a large enough effect in the repeat runs; inconclusive = weak or mixed curves; inactive = flat fitted curve, though single readings scatter.
Experiment: qHTS RealTime-Glo MT Cell Viability Assay in HepG2 cells - 32 hour (AID 1224877); also: nearly all actives have a fitted effect of over 55% in size
Settings: RealTime-Glo luminescence; series mostly up to 76.8 µM
How it was run: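 HepG2 suspension premixed with RealTime-Glo reagents is plated at 600 cells per well and left 5 h at 37 C/5% CO2. Compounds in DMSO then go in, and bioluminescence reflecting viable cell number is recorded over 40 h.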
Potency is read from the fitted curve at half-maximal effect.

| Compound | Potency |
| --- | --- |
| CC1=CC2C3CC(C=C3C)C2C1 (stereo not given) | inactive |
| OC1CCCCCCCCCCC1 | inactive |
| O=C(c1ccc(OCCN2CCCCC2)cc1)c1c(-c2ccc(O)cc2)sc2cc(O)ccc12 | 55 µM (active) and 54.9 µM (active) and inactive |
| CCC(C)OC(=O)c1ccc(O)cc1 (stereo not given) | inactive |
| OC[C@H]1O[C@@H]2O[C@H]3[C@H](O)[C@@H](O)[C@@H](O[C@H]4[C@H](O)[C@@H](O)[C@@H](O[C@H]5[C@H](O)[C@@H](O)[C@@H](O[C@H]6[C@H](O)[C@@H](O)[C@@H](O[C@H]7[C@H](O)[C@@H](O)[C@@H](O[C@H]8[C@H](O)[C@@H](O)[C@@H](O[C@H]1[C@H](O)[C@H]2O)O[C@@H]8CO)O[C@@H]7CO)O[C@@H]6CO)O[C@@H]5CO)O[C@@H]4CO)O[C@@H]3CO | inactive |
| COc1c(Cl)c(Cl)c(Cl)c(Cl)c1Cl | inactive |
| S=C(NC1CCCCC1)NC1CCCCC1 | inactive |
| O=C1c2cccc(O)c2C(=O)c2c(O)cccc21 | inactive |
| CC(=O)O[C@]1(C(C)=O)CC[C@H]2[C@@H]3C=C(Cl)C4=CC(=O)[C@@H]5C[C@@H]5[C@]4(C)[C@H]3CC[C@@]21C | inactive |
| CCC(C)c1ccccc1O (stereo not given) | inactive |
| CCOCCOCCO | inactive |
| COc1ccccc1/C=C/C=O | inactive |
| O=C(Nc1ccc(Cl)cc1)Nc1ccc(Cl)c(Cl)c1 | inactive |
| C[C@]12CC[C@H]3[C@@H](CCC4=CC(=O)CC[C@@]43C)[C@@H]1CC[C@@H]2C(=O)CO | inactive |
| CC(C)Oc1ccc2c(=O)c(-c3ccccc3)coc2c1 | inactive |

— PubChem BioAssay (Tox21)
